A word on the inhibition: it is the relative decrease from the control value, in per cent.

“And” between values parts separate entries of the source, which are not always exact repeats. Identical values can stand only once.

Consider 16 molecules from ChEMBL document CHEMBL1961873, “Compounds: GSK PKIS; Assays: Nanosyn kinase panel” (2012).

For experiment [1], the target named is Death-associated protein kinase 1 (Homo sapiens) (UniProt P53355). The conditions noted are these: at 1 µM.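 Note: each value is a mean inhibition figure.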
Sequence of Death-associated protein kinase 1 (Homo sapiens) (P53355 whole entry, looked up): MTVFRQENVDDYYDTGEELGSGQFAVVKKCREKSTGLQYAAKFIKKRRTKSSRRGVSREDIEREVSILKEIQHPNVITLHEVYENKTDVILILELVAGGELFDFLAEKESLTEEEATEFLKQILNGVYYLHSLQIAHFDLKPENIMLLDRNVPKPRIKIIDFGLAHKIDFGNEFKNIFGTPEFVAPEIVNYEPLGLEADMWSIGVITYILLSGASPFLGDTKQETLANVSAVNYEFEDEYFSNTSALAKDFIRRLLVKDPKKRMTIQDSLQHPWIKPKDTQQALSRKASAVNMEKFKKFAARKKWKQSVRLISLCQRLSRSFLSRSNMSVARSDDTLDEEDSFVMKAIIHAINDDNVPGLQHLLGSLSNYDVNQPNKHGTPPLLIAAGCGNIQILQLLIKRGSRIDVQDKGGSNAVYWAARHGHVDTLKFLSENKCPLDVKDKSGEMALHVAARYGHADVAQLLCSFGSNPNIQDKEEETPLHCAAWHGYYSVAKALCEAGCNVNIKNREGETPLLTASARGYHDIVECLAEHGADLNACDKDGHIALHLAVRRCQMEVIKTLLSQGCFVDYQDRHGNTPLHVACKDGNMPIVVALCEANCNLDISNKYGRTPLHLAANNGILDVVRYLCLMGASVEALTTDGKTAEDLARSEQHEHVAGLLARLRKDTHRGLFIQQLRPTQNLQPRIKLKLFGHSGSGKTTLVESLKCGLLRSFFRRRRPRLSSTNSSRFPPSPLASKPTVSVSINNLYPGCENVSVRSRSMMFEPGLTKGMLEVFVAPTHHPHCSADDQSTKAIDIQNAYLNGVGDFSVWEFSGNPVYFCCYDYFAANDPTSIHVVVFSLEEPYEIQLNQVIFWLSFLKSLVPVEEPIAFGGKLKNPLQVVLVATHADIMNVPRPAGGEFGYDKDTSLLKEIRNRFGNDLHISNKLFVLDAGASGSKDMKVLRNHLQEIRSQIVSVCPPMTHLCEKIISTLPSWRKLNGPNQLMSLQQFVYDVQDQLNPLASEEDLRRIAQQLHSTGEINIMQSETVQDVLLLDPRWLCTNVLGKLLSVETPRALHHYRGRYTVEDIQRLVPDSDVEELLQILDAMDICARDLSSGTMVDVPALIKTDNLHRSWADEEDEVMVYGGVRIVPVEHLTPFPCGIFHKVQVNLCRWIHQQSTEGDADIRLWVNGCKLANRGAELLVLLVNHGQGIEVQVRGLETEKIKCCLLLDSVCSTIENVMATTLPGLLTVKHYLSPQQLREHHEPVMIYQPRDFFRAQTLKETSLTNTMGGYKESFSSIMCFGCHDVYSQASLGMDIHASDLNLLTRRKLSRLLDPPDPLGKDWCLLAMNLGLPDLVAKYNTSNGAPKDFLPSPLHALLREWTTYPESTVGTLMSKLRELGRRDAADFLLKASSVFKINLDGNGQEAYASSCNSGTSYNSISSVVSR
Experiment [2] deals with T1, Serine/threonine-protein kinase DCLK2 (Homo sapiens) (UniProt Q8N568).
T1 sequence (whole entry): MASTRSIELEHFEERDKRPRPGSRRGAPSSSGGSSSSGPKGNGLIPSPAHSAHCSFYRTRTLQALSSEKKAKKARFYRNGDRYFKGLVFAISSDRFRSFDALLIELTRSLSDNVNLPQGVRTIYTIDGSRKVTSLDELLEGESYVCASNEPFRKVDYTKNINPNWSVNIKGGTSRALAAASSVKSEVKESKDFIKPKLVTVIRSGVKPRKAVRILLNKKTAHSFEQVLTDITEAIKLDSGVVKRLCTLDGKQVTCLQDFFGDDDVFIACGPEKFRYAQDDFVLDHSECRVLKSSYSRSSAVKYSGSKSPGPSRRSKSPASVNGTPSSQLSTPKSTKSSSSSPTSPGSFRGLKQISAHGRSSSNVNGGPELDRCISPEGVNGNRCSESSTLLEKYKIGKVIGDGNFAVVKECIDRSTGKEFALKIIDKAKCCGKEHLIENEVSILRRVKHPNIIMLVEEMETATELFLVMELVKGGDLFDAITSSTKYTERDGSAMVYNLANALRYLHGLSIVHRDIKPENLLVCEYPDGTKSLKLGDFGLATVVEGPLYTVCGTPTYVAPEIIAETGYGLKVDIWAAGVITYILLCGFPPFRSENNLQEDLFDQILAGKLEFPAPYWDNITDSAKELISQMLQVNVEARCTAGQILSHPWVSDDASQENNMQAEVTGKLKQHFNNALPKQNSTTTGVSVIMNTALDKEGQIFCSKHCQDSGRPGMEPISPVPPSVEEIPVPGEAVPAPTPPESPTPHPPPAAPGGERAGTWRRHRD
Conditions: at 0.1 µM.

The target of experiment [3] is T1, Serine/threonine-protein kinase DCLK2 (Homo sapiens). Conditions: at 1 µM.
Experiment [4] deals with MAP kinase-activated protein kinase 2 (Homo sapiens) (UniProt P49137). The conditions noted are these: at 0.1 µM.
Sequence of MAP kinase-activated protein kinase 2 (Homo sapiens) (P49137 whole entry, looked up): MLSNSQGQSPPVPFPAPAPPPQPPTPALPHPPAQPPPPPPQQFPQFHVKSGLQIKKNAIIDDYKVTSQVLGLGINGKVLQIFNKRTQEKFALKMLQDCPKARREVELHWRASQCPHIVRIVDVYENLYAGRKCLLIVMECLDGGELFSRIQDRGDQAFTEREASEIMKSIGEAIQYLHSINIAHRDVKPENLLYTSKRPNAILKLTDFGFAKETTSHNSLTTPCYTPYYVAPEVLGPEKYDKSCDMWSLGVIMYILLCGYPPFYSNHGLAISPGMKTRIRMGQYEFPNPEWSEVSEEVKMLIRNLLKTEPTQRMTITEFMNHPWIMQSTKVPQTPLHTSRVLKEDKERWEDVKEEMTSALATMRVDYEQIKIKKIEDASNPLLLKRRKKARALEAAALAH
For experiment [5] the target is unchanged. The conditions noted are these: at 1 µM.
For experiment [6], the target named is MAP kinase-activated protein kinase 3 (Homo sapiens) (UniProt Q16644). The conditions noted are these: at 0.1 µM.
Sequence of MAP kinase-activated protein kinase 3 (Homo sapiens) (Q16644 whole entry, looked up): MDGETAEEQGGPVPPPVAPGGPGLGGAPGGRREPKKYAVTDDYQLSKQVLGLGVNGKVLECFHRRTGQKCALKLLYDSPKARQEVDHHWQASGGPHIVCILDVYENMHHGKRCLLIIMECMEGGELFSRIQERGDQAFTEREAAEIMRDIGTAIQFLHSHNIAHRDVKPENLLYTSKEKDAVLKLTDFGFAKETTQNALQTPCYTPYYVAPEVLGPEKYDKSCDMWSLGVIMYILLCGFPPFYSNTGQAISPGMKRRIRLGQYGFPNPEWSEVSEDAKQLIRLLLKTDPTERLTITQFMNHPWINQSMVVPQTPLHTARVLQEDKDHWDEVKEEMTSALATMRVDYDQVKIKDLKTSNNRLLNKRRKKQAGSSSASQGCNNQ
The target is the same in experiment [7]. Conditions: at 1 µM.
Experiment [8] concerns the target Serine/threonine-protein kinase MARK1 (Homo sapiens) (UniProt Q9P0L2). The conditions noted are these: at 0.1 µM.
For experiment [9] the target is unchanged. Conditions: at 1 µM.
The target in experiment [10] is MAP/microtubule affinity-regulating kinase 3 (Homo sapiens) (UniProt P27448). Conditions: at 0.1 µM.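 Note: mean percent inhibition of MARK3 kinase activity, measured within the GSK PKIS screening panel.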
Sequence of MAP/microtubule affinity-regulating kinase 3 (Homo sapiens) (P27448 whole entry, looked up): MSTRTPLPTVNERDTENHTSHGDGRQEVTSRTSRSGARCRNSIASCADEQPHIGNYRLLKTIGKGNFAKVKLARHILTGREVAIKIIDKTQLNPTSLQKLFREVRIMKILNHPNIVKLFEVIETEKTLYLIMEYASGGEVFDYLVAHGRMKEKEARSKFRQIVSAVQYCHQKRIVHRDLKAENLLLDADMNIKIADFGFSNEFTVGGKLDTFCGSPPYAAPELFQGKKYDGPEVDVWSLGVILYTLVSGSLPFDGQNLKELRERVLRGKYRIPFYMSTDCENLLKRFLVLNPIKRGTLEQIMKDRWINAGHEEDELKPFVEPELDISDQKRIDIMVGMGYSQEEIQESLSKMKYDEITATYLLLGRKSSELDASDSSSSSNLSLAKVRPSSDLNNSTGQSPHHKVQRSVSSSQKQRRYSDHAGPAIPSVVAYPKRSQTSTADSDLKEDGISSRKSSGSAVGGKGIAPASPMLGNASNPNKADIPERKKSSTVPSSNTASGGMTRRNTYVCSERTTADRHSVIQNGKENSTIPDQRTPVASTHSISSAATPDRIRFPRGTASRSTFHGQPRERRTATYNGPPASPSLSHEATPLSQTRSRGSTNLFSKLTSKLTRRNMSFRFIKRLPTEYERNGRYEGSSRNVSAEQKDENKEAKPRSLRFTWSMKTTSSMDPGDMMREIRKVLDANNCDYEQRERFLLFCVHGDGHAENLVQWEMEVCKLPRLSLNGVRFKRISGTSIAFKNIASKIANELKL

Sequence of Serine/threonine-protein kinase MARK1 (Homo sapiens) (Q9P0L2 whole entry, looked up): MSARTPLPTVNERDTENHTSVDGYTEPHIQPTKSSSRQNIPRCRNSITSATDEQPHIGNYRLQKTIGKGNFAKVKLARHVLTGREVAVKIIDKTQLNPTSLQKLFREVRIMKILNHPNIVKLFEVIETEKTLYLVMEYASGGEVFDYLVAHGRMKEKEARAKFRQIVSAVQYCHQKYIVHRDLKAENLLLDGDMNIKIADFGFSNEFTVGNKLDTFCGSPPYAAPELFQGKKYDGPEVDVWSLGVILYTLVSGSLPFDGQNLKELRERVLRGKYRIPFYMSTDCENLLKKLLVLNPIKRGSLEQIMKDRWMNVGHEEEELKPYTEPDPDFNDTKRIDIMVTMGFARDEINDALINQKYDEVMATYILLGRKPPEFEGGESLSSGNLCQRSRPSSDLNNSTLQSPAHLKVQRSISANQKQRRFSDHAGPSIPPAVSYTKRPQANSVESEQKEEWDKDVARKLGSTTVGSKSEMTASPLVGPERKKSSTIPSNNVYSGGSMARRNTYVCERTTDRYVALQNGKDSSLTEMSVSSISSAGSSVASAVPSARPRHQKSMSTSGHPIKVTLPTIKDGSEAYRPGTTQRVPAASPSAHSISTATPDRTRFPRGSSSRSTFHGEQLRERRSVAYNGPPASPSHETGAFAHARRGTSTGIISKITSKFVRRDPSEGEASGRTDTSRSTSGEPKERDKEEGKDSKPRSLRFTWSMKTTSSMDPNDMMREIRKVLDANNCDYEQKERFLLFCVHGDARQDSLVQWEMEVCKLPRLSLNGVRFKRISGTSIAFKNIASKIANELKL

As for `CS(=O)(=O)Nc1ccc(-c2ccc3c(NC(=O)C4CC4)n[nH]c3c2)cc1`, the inhibition came out at 4.64% in experiment [1]; 1.42% in experiment [2]; 1.42% in experiment [3]; 1.53% in experiment [4]; 1.14% in experiment [5]; 3.27% in experiment [6]. The inhibition came to 3.44% in experiment [7], 2.32% in experiment [8], 2.73% in [9] and 3.47% in [10].
As to `Cc1cc(O)cc(C)c1/C=C/c1cncc(C(N)=O)c1`, the inhibition in experiment [1] was determined as 1.91%; in [2] it was 1.42%; in experiment [3], 3.35%; in experiment [4], 1.06%; in experiment [5], 0.98%; in experiment [6] it was 1.57%. In addition, the inhibition worked out at 1.76% in experiment [7], 2.85% in experiment [8], 3.03% in experiment [9] and 3.52% in [10].
In the case of `O=C(Nc1n[nH]c2nnc(-c3cccnc3)cc12)C1CC1`, the inhibition was -2.01% in experiment [1]; -0.69% in experiment [2]; -0.41% in [3]; -0.72% in [4]; -0.2% in experiment [5]; 0.08% in experiment [6]. Also, the inhibition in [7] was -0.37%; in [8], -0.14%; in [9], 0.29%; in experiment [10], 0.23%.
`CNC(=O)c1sc(-n2cnc3cc(OC)c(OC)cc32)cc1OCc1ccccc1C(F)(F)F`: the inhibition in experiment [1] was found to be 3%; in experiment [2], 0.25%; in experiment [3] it was 2.29%; in experiment [4] it was 1.17%; in experiment [5] it was 1.2%; in [6], 3.3%. Moreover, the inhibition was 2.78% in experiment [7], 2.03% in experiment [8], 4.3% in experiment [9] and 0.78% in experiment [10].
In the case of `COC(=O)Nc1nc2cc(Oc3ccc(NC(=O)Nc4ccccc4)cc3)ccc2[nH]1`, the inhibition in experiment [1] was 3.19%; in experiment [2] it was -1.72%; in experiment [3], 5.13%; in [4], 1.49%; in experiment [5] it was 1.44%; in experiment [6], 1.74%. For the same molecule, the inhibition in experiment [7] is 2.32%; in experiment [8], 2.28%; in experiment [9], 4.31%; in experiment [10] it was 1.57%.
Consider `Fc1ccc(Nc2nccc(-c3c(-c4ccc(C(F)(F)F)cc4)nn4ncccc34)n2)cc1F`, for which the inhibition was 4.85% in experiment [1]; 1.36% in experiment [2]; 0.53% in [3]; 1.35% in experiment [4]; 0.53% in experiment [5]; 1.82% in experiment [6]. Moreover, the inhibition in experiment [7] was 4.65%; in experiment [8], 3.43%; in [9], 4.46%; in experiment [10], 3.28%.
In the case of `COC(=O)Nc1nc2ccc(Oc3ccc(NC(=O)Nc4cc(C(F)(F)F)ccc4F)cc3)cc2s1`, the inhibition was -1.22% in [1]; -1.5% in experiment [2]; -7.94% in experiment [3]; 0.26% in [4]; -0.42% in experiment [5]; 7.74% in experiment [6]. The inhibition in experiment [7] was found to be 20.3%; in [8], 0.76%; in experiment [9], 0.29%; in experiment [10], 0.41%.
As for `CN(C)CCNC(=O)Nc1ccc(N(C)c2ccnc(Nc3ccc(CS(C)(=O)=O)cc3)n2)cc1`, the inhibition in experiment [1] worked out at 4.89%; in experiment [2], 2.39%; in experiment [3] it was 1.2%; in experiment [4] it was 1.53%; in [5], 1.45%; in experiment [6], 2.22%. Also, the inhibition was 2.99% in [7], 4.47% in [8], 9.32% in [9] and 6.51% in experiment [10].
For `COc1cccc(Nc2nccc(-c3cnn4ncccc34)n2)c1`, the inhibition in [1] was 0.16%; in experiment [2], -2.05%; in experiment [3] it was 2.73%; in experiment [4], 1.39%; in [5] it was -0.06%; in experiment [6], 2.8%. For the same molecule, the inhibition in [7] was found to be 2.89%; in [8] it was 4.15%; in experiment [9], 27.7%; in experiment [10], 4.03%.
As for `NS(=O)(=O)c1ccc(N/N=C2\C(=O)Nc3cccc(CCc4ccncc4)c32)cc1`, the inhibition in [1] is -1.65%; in experiment [2], -0.47%; in experiment [3], -0.08%; in [4], -0.02%; in experiment [5], -0.84%; in experiment [6], 0.82%. Further, the inhibition in [7] amounted to 0.37%; in experiment [8], 2.29%; in [9] it was 5.9%; in experiment [10], 1.2%.
In the case of `NS(=O)(=O)c1cccc(N/C=C2\C(=O)Nc3ccccc32)c1`, the inhibition amounted to 12.5% in experiment [1]; 0.84% in experiment [2]; 2.32% in experiment [3]; 4.22% in [4]; 4.45% in [5]; 11.3% in experiment [6]. For the same molecule, the inhibition in experiment [7] worked out at 12.1%; in experiment [8], 6.31%; in experiment [9] it was 24.4%; in experiment [10], 5.23%.
In the case of `CS(=O)(=O)CCNCc1ccc(-c2ccc3ncnc(Nc4ccc(OCc5cccc(C(F)(F)F)c5)cc4)c3c2)o1`, the inhibition was determined as 5.63% in experiment [1]; 0.29% in [2]; 1.78% in experiment [3]; 3.06% in experiment [4]; 3.74% in [5]; 5.88% in experiment [6]. The inhibition in experiment [7] worked out at 8.3%; in experiment [8], 0.99%; in experiment [9] it was 3.78%; in [10], 0.32%.
`CNC(=O)c1ncccc1Nc1nc(Nc2cc3c(cc2OC)CCCN3C(=O)CN(C)C)nc2[nH]ccc12`: the inhibition in experiment [1] amounted to 7.57%; in [2] it was 1.66%; in experiment [3] it was 3.04%; in experiment [4] it was 2.23%; in [5] it was 1.51%; in [6] it was 3.6%. In addition, the inhibition in [7] was determined as 2.72%; in experiment [8], 4.87%; in experiment [9] it was 6.32%; in [10], 5.9%.
For `CC(C)c1ccc(-c2cc(-c3c[nH]nc3-c3ccccn3)ccn2)cc1`, the inhibition in [1] is -0.6%; in [2], 0.39%; in experiment [3] it was -0.35%; in experiment [4], 0.58%; in experiment [5], -0.11%; in experiment [6], 0.63%. Moreover, the inhibition in experiment [7] was 6.51%; in experiment [8] it was 1.23%; in experiment [9], 1.49%; in experiment [10] it was -3.53%.
In the case of `CCS(=O)(=O)c1ccc(OC)c(Nc2ncc(-c3cccc(C(C)=O)c3)o2)c1`, the inhibition is 3.26% in experiment [1]; -0.25% in [2]; -0.78% in [3]; 2.19% in [4]; 1.71% in [5]; 3% in experiment [6]. For the same molecule, the inhibition was determined as 3.61% in experiment [7], 1.61% in [8], 3.04% in [9] and 0.57% in experiment [10].
`CN1CCC(C(=O)Nc2n[nH]c3nc(-c4ccc(O)cc4)c(Br)cc23)CC1`: the inhibition in experiment [1] is 2.5% and 1.28%; in experiment [2], -1.57% and -0.96%; in experiment [3], 5.44% and 10.2%; in experiment [4], 1.56% and -0.15%; in experiment [5], 1.12%; in [6], 2.88% and 0.82%. Moreover, the inhibition is 2.79% and 1.9% in [7]; 3.54% and -0.23% in experiment [8]; 8.58% and 1.5% in experiment [9]; -0.22% and -0.59% in [10].
